Source: PubChem BioAssay (Tox21)
Results filed as inconclusive are left out. The source made the active and inactive calls. Unless noted, calls follow the shape of the dose curve; as a rule, active = well fitted curve in the direction sought with a large enough effect in the repeat runs; inconclusive = weak or mixed curves; inactive = flat fitted curve, though single readings scatter.

How the values were obtained:
[1] = qHTS assay to test for compound auto fluorescence at 535 nm (green) in HEK293 cells (AID 720680)
[2] = qHTS assay to test for compound auto fluorescence at 460 nm (blue) in HEK293 cell free culture (AID 720681)
Procedure, shortened: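 Compounds were added to cell-free DMEM with 10% FBS and fluorescence read directly. The blue channel used 405 nm excitation and 460 nm emission, with triamterene as the reference fluorophore.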

[3] = qHTS assay to test for compound auto fluorescence at 590 nm (red) in HEK293 cell free culture (AID 720683)
Procedure, shortened: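 Cell-free wells of DMEM with 10% FBS received compound, and intrinsic fluorescence was read at excitation/emission 540/590 nm. Values expressed as equivalence to Rose Bengal sodium.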

[4] = qHTS assay to test for compound auto fluorescence at 590 nm (red) in HepG2 cell free culture (AID 720684)
Procedure, shortened: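 Auto fluorescence equivalency versus Rose Bengal sodium, red channel Ex/Em 540/590 nm; compounds in cell-free MEM/10% FBS; DMSO vehicle control.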

[5] = qHTS assay to test for compound auto fluorescence at 460 nm (blue) in HepG2 cell free culture (AID 720685)
Procedure, shortened: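 Cell-free plates of MEM plus 10% FBS received 23 nL compound or DMSO vehicle; blue-channel (405/460 nm) intensity scored against triamterene as reference fluorophore.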

[6] = qHTS assay to test for compound auto fluorescence at 535 nm (green) in HepG2 cell free culture (AID 720686)
[7] = qHTS assay to test for compound auto fluorescence at 535 nm (green) in HEK293 cell free culture (AID 720682)
Procedure, shortened: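 Compounds were pin-transferred into cell-free DMEM with 10% FBS, and green fluorescence was read at excitation 485 nm and emission 535 nm. Intensities were expressed as fluorescein-equivalent values.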

[8] = qHTS assay to test for compound auto fluorescence at 460 nm (blue) in HepG2 cells (AID 720687)
Procedure, shortened: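 HepG2 cells in MEM with 10% FBS, attached overnight at 37 C, were exposed to compound or DMSO for 1 hr at 37 C, 5% CO2. Blue fluorescence was read at 405/460 nm, with triamterene as reference fluorophore.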

[9] = target: Glucocorticoid receptor (Homo sapiens) (UniProt P04150); experiment: qHTS assay to identify small molecule agonists of the glucocorticoid receptor (GR) signaling pathway (AID 720691; active = well fitted activation curve with a large enough effect in the signal ratio in the repeat runs, not every such curve was filed as active; the % refers to the signal ratio)
Sequence of Glucocorticoid receptor (Homo sapiens) (P04150 whole entry, looked up): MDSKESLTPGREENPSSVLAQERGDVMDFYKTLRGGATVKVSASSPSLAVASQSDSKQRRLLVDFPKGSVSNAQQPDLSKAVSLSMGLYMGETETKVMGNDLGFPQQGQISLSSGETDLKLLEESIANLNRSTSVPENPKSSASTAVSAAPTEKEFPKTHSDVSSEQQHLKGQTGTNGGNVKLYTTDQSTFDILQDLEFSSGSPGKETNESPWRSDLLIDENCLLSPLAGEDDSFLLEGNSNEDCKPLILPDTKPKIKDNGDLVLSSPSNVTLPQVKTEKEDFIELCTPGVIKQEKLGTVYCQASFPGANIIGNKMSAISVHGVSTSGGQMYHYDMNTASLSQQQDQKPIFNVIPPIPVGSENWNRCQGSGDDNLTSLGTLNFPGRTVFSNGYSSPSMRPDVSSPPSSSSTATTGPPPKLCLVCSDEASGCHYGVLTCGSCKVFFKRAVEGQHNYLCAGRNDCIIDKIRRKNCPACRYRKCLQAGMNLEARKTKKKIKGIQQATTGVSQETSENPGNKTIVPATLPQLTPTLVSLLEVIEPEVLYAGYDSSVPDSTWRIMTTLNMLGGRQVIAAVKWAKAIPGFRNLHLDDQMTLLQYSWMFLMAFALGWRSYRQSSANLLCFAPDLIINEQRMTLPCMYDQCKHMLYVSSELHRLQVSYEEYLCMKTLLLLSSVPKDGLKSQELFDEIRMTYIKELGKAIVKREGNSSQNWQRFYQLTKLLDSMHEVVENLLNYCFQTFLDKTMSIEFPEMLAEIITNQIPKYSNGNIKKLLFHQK
Procedure, shortened: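 HeLa GR-bla reporter line; cells pre-incubated 4 h, compound in DMSO 18 h at 37 C; LiveBLAzer B/G FRET substrate 2 h RT; fluorescence intensity read-out.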

[10] = target: Glucocorticoid receptor (Homo sapiens) (UniProt P04150); experiment: qHTS assay to identify small molecule antagonists of the glucocorticoid receptor (GR) signaling pathway (AID 720692; active = well fitted inhibition curve with a large enough effect in the signal ratio in the repeat runs, not every such curve was filed as active; the % refers to the signal ratio)
Procedure, shortened: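 Read-out: beta-lactamase FRET substrate fluorescence, 2 h at room temperature, in HeLa cells stably carrying a GRE-driven bla reporter. Compounds were co-incubated with 5 nM dexamethasone agonist (final) for 18 h at 37 C.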
% is scaled to controls: 0 for no effect and ±100 for the full control effect.

CCO[Si](CCCN=C=O)(OCC)OCC
inactive: outcome [1] | Potency [2] | outcome [3] | outcome [4] | Potency [5] | outcome [6]

Cc1cc(C)cc(OCC2CNC(=O)O2)c1 (stereo not drawn)
inactive: outcome [1] | Potency [2] | outcome [7] | outcome [3] | Potency [5] | outcome [6] | Potency [8] | Potency [9] | Potency [10]

CC(CCO)CCCC(C)(C)O (stereo not drawn)
inactive: outcome [1] | Potency [2] | outcome [7] | outcome [3] | outcome [6] | Potency [9] | Potency [10]

c1ccc2cnncc2c1
inactive: outcome [1] | Potency [2] | outcome [7] | outcome [3] | Potency [5] | outcome [6] | Potency [8] | Potency [9] | Potency [10]

c1cc(CN2CCCCC2)cc(OCCCNc2nc3ccccc3s2)c1
inactive: outcome [1] | Potency [2] | outcome [7] | outcome [3] | Potency [5] | outcome [6] | Potency [8] | Potency [9] | Potency [10]

NCCNC(=O)c1ccc(Cl)cn1
inactive: outcome [1] | Potency [2] | outcome [3] | outcome [4] | Potency [5] | outcome [6] | Potency [8]

CCCCc1ccc2cccc(S(=O)(=O)O)c2c1
inactive: outcome [1] | Potency [2] | outcome [7] | outcome [3] | Potency [5] | outcome [6] | Potency [8] | Potency [9]

O=C(O)c1cccc(C(=O)O)n1
inactive: outcome [1] | Potency [2] | outcome [7] | outcome [3] | Potency [5] | outcome [6] | Potency [8] | Potency [9] | Potency [10]

CC(=O)CCc1ccc(O)cc1
inactive: outcome [1] | Potency [2] | outcome [7] | outcome [3] | Potency [5] | outcome [6] | Potency [8] | Potency [9]

CCCCOCC(C)OCC(C)O (stereo not drawn)
inactive: outcome [1] | Potency [2] | outcome [7] | outcome [3] | Potency [5] | outcome [6] | Potency [8]

Cc1c(C)n(CCN(C)C)c2ccc(C(=O)OCCN(C)C)cc12
inactive: outcome [1] | Potency [2] | outcome [7] | outcome [3] | outcome [6]

Oc1cc(O)c2c(c1)O[C@H](c1ccc(O)c(O)c1)[C@H](O)C2
inactive: outcome [1] | Potency [2] | outcome [3] | outcome [4] | Potency [5] | outcome [6] | Potency [8] | Potency [9] | Potency [10]

C1=C\CC/C=C\CC/C=C\CC/1
inactive: outcome [1] | Potency [2] | outcome [3] | outcome [4] | outcome [6] | Potency [8] | Potency [9]

NC(=O)c1ncn([C@@H]2O[C@H](CO)[C@@H](O)[C@H]2O)c1O
inactive: outcome [1] | Potency [2] | outcome [3] | outcome [4] | Potency [5] | outcome [6] | Potency [8] | Potency [9] | Potency [10]

CCC(=O)Nc1cccc(N)c1
inactive: outcome [1] | Potency [2] | outcome [3] | outcome [4] | Potency [5] | outcome [6] | Potency [9] | Potency [10]

CCC(=O)c1cccc(Cl)c1
inactive: outcome [1] | Potency [2] | outcome [3] | outcome [4] | Potency [5] | outcome [6] | Potency [8] | Potency [9] | Potency [10]

Cc1ccccc1C(=O)O
inactive: outcome [1] | Potency [2] | outcome [3] | outcome [4] | Potency [5] | outcome [6] | Potency [8]

CN1[C@@H]2CC[C@H]1CC(NC(=O)n1c(=O)[nH]c3ccccc31)C2 (stereo partly drawn)
inactive: outcome [1] | Potency [2] | outcome [3] | outcome [6] | Potency [9] | Potency [10]

COc1ccc(N=[N+]([O-])c2ccc(OC)cc2)cc1
inactive: outcome [1] | Potency [2] | outcome [3] | outcome [4] | Potency [5] | outcome [6] | Potency [8] | Potency [9]

CCCC=O
inactive: outcome [1] | Potency [2] | outcome [3] | outcome [4] | outcome [6] | Potency [9] | Potency [10]

C=C(C)C(=O)NCCC[N+](C)(C)C
inactive: outcome [1] | Potency [2] | outcome [3] | outcome [4] | Potency [5] | outcome [6] | Potency [8] | Potency [9] | Potency [10]

Nc1[nH]c(=O)ncc1F
inactive: fluorescence, % of fluorescein [1] 0.0412% [at 18.6 µM] | fluorescence, % of fluorescent control [2] 0.0652% [at 18.6 µM] | fluorescence, % of fluorescent control [3] -0.113% [at 18.6 µM] | fluorescence, % of Rose Bengal [4] 0.311% [at 18.6 µM] | fluorescence, % of fluorescent control [5] -0.0064% [at 18.6 µM] | fluorescence, % of fluorescein control [6] 0.186% [at 18.6 µM] | fluorescence, % of fluorescent control [8] 0.0009% [at 18.6 µM] | Potency [9] | Potency [10]

COC(=O)c1ccc(C(=O)OC)c(C(=O)OC)c1
inactive: outcome [1] | Potency [2] | outcome [3] | outcome [4] | outcome [6] | Potency [8] | Potency [9] | Potency [10]

CCN1CCCC1CNC(=O)c1cc(S(N)(=O)=O)ccc1OC (stereo not drawn)
inactive: outcome [1] | Potency [2] | outcome [3] | outcome [4] | Potency [5] | outcome [6] | Potency [8] | Potency [9]
